# Assay results taken from the supplement of paper PMC6992640.
# ± gives the standard deviation of the averaged measurements.
# Assays:
# Experiment in all cases: cell viability (% of vehicle); higher = less cytotoxic
# Settings in all cases: 10 µM; 72 h
# HCI01 = system: HCI01 (cells of a triple-negative basal-like breast cancer xenograft)
# HCI03 = system: HCI03 (cells of an ER-positive luminal breast cancer xenograft)
# HCI09 = system: HCI09 (cells of a triple-negative luminal androgen receptor type breast cancer xenograft)
# HCI11 = system: HCI11 (cells of an ER-positive luminal breast cancer xenograft)
# HCI13 = system: HCI13 (cells of an ER-positive luminal breast cancer xenograft)
# HCI16 = system: HCI16 (cells of a triple-negative basal-like breast cancer xenograft)
# UCD52 = system: UCD52 (cells of a triple-negative basal-like breast cancer xenograft)
# WHIM2 = system: WHIM2 (cells of a triple-negative basal-like breast cancer xenograft)
# WHIM30 = system: WHIM30 (cells of a triple-negative basal-like breast cancer xenograft)
# 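Note: PDX cells carrying CMV promoter-driven luciferase, viability read as total photon flux per second by IVIS imaging following D-luciferin, vehicle control 0.1% DMSO.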
SMILES,cell viability (HCI01),cell viability (HCI03),cell viability (HCI09),cell viability (HCI11),cell viability (HCI13),cell viability (HCI16),cell viability (UCD52),cell viability (WHIM2),cell viability (WHIM30)
C1N2CN3CN1CN(C2)C3 [Methenamine],89.3 ± 14,127,101 ± 14,90.8,177 ± 29,104,90.2 ± 4.5,91.8 ± 2.4,142 ± 4.7
O=C1OC(C(O)CO)C([O-])=C1O.[Na+] (stereo not given) [Sodium ascorbate],94.7 ± 14,87,90.3 ± 1.3,87,52 ± 6.5,92.3,77.3 ± 8.9,115 ± 31,120 ± 3
CCC(C)C(=O)OC1CC(O)C=C2C=CC(C)C(CCC(O)CC(O)CC(=O)[O-])C21.[Na+] (stereo not given) [Pravastatin sodium],142 ± 13,184,126 ± 28,113,142.3 ± 0.11,152,100 ± 3.8,105 ± 20,156 ± 1.8
CO[C@H]1/C=C/O[C@@]2(C)Oc3c(C)c(O)c4c(O)c(c5c(nc6cc(C)ccn65)c4c3C2=O)NC(=O)/C(C)=C\C=C\[C@H](C)[C@H](O)[C@@H](C)[C@H](O)[C@@H](C)[C@H](OC(C)=O)[C@@H]1C [Rifaximin (Xifaxan)],121 ± 13,115,114 ± 43,98.8,98.8 ± 33,97.6,91.9 ± 7.9,68.6 ± 13,128 ± 12
O=C1OC(C(O)CO)C(O)=C1O (stereo not given) [Vitamin C],76.9 ± 31,111,93.6 ± 11,84.3,90 ± 12,108,75 ± 3.8,113 ± 34,135 ± 5.2
COC(=O)N=NC=C1C=[N+]([O-])c2ccccc2N1O [Carbadox],106 ± 3.1,116,97.8 ± 8.7,107,106 ± 28,98.8,72.3 ± 12,96.8 ± 9.7,114 ± 9.4
O=C(O)c1cc(=O)c2ccccc2o1 [Chromocarb],124 ± 23,119,96.2 ± 1.6,78.7,71.6 ± 5.2,111,92.59 ± 0.2,103 ± 11,85.9 ± 2.8
CCN1CCN(c2cc3c(cc2F)c(=O)c(C(=O)O)cn3C2CC2)CC1 [Enrofloxacin],105 ± 14,106,99.9 ± 18,91.8,121 ± 8.5,111,124 ± 5.2,130 ± 18,80.5 ± 6.2
CCC(CC)C(NC(C)=O)C1C(N=C(N)N)CC(C(=O)O)C1O (stereo not given) [Peramivir],112 ± 9.2,110,91.2 ± 18,98,102 ± 20,78.9,81.6 ± 14,97.5 ± 6.7,136 ± 24
CN(C)c1nc(N(C)C)nc(N(C)C)n1 [Altretamine],94.8 ± 11,96.7,89.6 ± 2.6,96.8,77.9 ± 3.4,108,78 ± 4.9,115 ± 5.7,109.4 ± 0.74
CC(CCC(=O)O)C1CCC2C3CCC4CC(O)CCC4(C)C3CC(O)C12C (stereo not given) [Deoxycholic acid],119 ± 25,143,107 ± 23,103,107.1 ± 0.2,87.1,112 ± 3.8,104 ± 19,91.5 ± 0.73
Cl.NC(CO)C(=O)NNCc1ccc(O)c(O)c1O (stereo not given) [Benserazide HCl],95.9 ± 1.5,69.1,83.6 ± 6.1,44.9,79.2 ± 11,77.2,69.6 ± 8.5,96.3 ± 3.2,103 ± 4.4
CCc1cc(C(C)=NOCc2ccc(C3CCCCC3)c(C(F)(F)F)c2)ccc1CN1CC(C(=O)O)C1 [BAF312 (Siponimod)],97.4 ± 10,124,44.2 ± 29,72.2,75.64 ± 0.57,115,93.7 ± 1.5,93.7 ± 17,111 ± 9.5
CCN(CC)C(=S)SSC(=S)N(CC)CC [Disulfiram],140 ± 49,75.8,71.6 ± 4.1,66.5,90 ± 5.2,92.3,82.3 ± 8.8,102 ± 8,115 ± 14
CC(C)NCC(O)COc1ccc(CCOCC2CC2)cc1.Cl (stereo not given) [Betaxolol HCl],132 ± 2.2,134,107 ± 34,107,87 ± 6.8,149,74.2 ± 1.6,101 ± 15,117 ± 1.3
Cl.Cl.OCCOCCN1CCN(C(c2ccccc2)c2ccc(Cl)cc2)CC1 (stereo not given) [Hydroxyzine 2HCl],169 ± 3.3,99.9,112 ± 5.6,117,85.42 ± 0.6,128,76.48 ± 0.64,97.2 ± 2.3,140 ± 23
O=C(O)[C@H](O)[C@@H](O)C(=O)O.c1cnc2cc3c(cc2n1)C1CNC[C@@H]3C1 [Varenicline Tartrate],169.5 ± 0.68,128,131 ± 5.6,138,128.8 ± 0.16,153,99.9 ± 8.8,106 ± 5.1,158 ± 25
CC1C=CC=CC=CC=CC=CC=CC=CC(OC2OC(C)C(O)C(N)C2O)CC2OC(O)(CC(O)CC(O)C(O)CCC(O)CC(O)CC(=O)OC(C)C(C)C1O)CC(O)C2C(=O)O (stereo not given) [Amphotericin B],108 ± 19,116,105 ± 2.6,109,107 ± 18,107,82.2 ± 5.4,95.2 ± 23,127 ± 1.4
COc1c(N2CCNC(C)C2)c(F)cc2c(=O)c(C(=O)O)cn(C3CC3)c12 (stereo not given) [Gatifloxacin],99.3 ± 31,81.1,75 ± 10,124,82.6 ± 7.6,92.2,140 ± 6.7,59.6 ± 23,124 ± 24
O=CC(O)C(O)C(O)CO (stereo not given) [Xylose],70.5 ± 35,96.1,91.8 ± 13,90.9,104 ± 18,108,83 ± 1.1,94.5 ± 4.8,129 ± 0.16
